# Laboratory results taken from PubChem BioAssay (Tox21).
# Unmarked numbers belong to inactive results. Records with an inconclusive call do not appear. Entries that show only a call come without a potency. Active and inactive are the calls of the source. The call rests on the fitted dose curve.
# Tests used:
# [1] = target: Acetylcholinesterase (Homo sapiens) (UniProt P22303); assay: Acetylcholinesterase (AChE) small molecule antagonists: enzyme-based qHTS assay (AID 1347397); settings: Potency: AChE enzyme activity inhibition; outcome: AChE enzyme activity inhibition; further: nearly all actives have a fitted effect of over 55% in size; further: potency means the concentration at half of the fitted maximal effect
# Outline: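 Human recombinant acetylcholinesterase; substrate acetylthiocholine; thiocholine quantified with DTNB (colorimetric). Compound preincubation 30 min RT; reaction 10 min RT.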
# [2] = target: Acetylcholinesterase (Homo sapiens) (UniProt P22303); assay: Acetylcholinesterase (AChE) small molecule antagonists: enzyme-based qHTS assay with human liver microsomes (AID 1347399); settings: Potency: qHTS inhibition; outcome: qHTS inhibition; further: nearly all actives have a fitted effect of over 60% in size
# Outline: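 Recombinant human AChE (50 mU/mL in the enzyme mix) and human liver microsomes (0.25 mg/mL final) were preincubated with compound and NADPH (0.25 mg/mL final) for 30 min at 37 C. Acetylthiocholine/DTNB was then added; thiocholine was read colorimetrically after 10 min at room temperature.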
# [3] = target: Acetylcholinesterase (Homo sapiens) (UniProt P22303); assay: Acetylcholinesterase (AChE) small molecule antagonists: fluorescence cell-based qHTS assay (AID 1347398); settings: Potency: AChE activity; outcome: AChE activity; further: nearly all actives have a fitted effect of over 50% in size; further: potency means the concentration at half of the fitted maximal effect
# Outline: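 Thiocholine generated from acetylthiocholine by SH-SY5Y cell AChE is detected with Thiolite Green (Ex/Em 490/520 nm) after 40 min at room temperature, following 30 min compound pretreatment at 37 C.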
# Chain of Acetylcholinesterase (Homo sapiens) (P22303 whole entry, looked up): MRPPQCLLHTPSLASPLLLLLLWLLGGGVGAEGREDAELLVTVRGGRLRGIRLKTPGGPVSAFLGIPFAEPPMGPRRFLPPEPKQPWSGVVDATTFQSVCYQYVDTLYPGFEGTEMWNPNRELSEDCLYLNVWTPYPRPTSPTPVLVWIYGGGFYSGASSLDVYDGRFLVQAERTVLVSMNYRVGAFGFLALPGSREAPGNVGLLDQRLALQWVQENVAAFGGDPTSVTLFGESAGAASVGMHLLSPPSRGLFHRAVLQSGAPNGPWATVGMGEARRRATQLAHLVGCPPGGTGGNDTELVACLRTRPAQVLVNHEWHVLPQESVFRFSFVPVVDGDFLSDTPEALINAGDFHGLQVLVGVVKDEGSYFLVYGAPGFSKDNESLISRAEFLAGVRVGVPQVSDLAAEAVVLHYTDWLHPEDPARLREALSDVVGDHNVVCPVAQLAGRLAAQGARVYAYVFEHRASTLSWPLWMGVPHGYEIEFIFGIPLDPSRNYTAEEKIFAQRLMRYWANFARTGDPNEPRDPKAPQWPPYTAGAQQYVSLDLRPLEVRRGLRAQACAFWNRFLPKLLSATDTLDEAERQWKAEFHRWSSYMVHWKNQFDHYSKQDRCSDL
smiles,measurement,setting,value
COc1cc2ncnc(Nc3ccc(F)c(Cl)c3)c2cc1OCCCN1CCOCC1,Potency,[1],inactive
same,Potency,[2],inactive
CCC(CN)=C(c1ccccc1)c1ccccc1,Potency,[1],inactive
same,Potency,[2],inactive
Cc1c(C)c2c(c(C)c1OC(=O)CCC(=O)OCCO)CC[C@@](C)(CCC[C@H](C)CCC[C@H](C)CCCC(C)C)O2,Potency,[1],inactive
same,Potency,[2],inactive
Cc1cc(O)ccc1N,Potency,[1],inactive
same,Potency,[2],inactive
CC(C)C(=O)Nc1cccc(C2CN3CCSC3=N2)c1 (stereo unspecified),Potency,[1],inactive
same,Potency,[2],inactive
NS(=O)(=O)c1cc2c(cc1Cl)NC(CC1CCCC1)NS2(=O)=O (stereo unspecified),Potency,[1],inactive
same,Potency,[2],inactive
CN1CCCCC1CCN1c2ccccc2Sc2ccc(S(C)=O)cc21 (stereo unspecified),Potency,[1],inactive
same,Potency,[2],inactive
COc1ccc(-n2nc(C(F)F)cc2-c2ccc(S(C)=O)cc2)cc1 (stereo unspecified),Potency,[1],inactive
same,Potency,[2],inactive
O=C1CCN(c2ccccc2)N1,Potency,[1],inactive
same,Potency,[2],inactive
CC1COc2c(N3CCN(C)CC3)c(F)cc3c(=O)c(C(=O)O)cn1c23 (stereo unspecified),Potency,[1],inactive
same,Potency,[3],inactive
same,Potency,[2],inactive
S=c1[nH]c2ccccc2s1,Potency,[1],inactive
same,Potency,[2],inactive
COCCOc1cc2cc(C(=O)NC3CCN(C(C)C)CC3)n(CC(=O)Nc3ccc(Cl)cn3)c2cn1,Potency,[1],inactive
same,Potency,[2],inactive
CCCOC(=O)c1ccc(O)cc1,Potency,[1],inactive
same,Potency,[3],inactive
same,Potency,[2],inactive
O=C(OCC(COC(=O)c1ccccc1)(COC(=O)c1ccccc1)COC(=O)c1ccccc1)c1ccccc1,Potency,[1],inactive
same,Potency,[2],inactive
NC1(c2ccc(-c3nc4ccn5c(=O)[nH]nc5c4cc3-c3ccccc3)cc2)CCC1,Potency,[1],inactive
same,Potency,[2],inactive
CN1C(=O)c2ccc([N+](=O)[O-])cc2C1=O,Potency,[1],inactive
same,Potency,[2],inactive
O=C(O)c1cc(=O)c2ccccc2o1,Potency,[1],inactive
same,Potency,[2],inactive
CN1CCN(c2cc3c(nn2)Oc2ccccc2N3C)CC1,"activity change, negative = inhibition",[1],-13.5% [at 23.6 µM]
same,"activity change, negative = inhibition",[2],1.76% [at 23.6 µM]
CCC1=C[C@@H]2CN(C1)Cc1c([nH]c3ccccc13)[C@@](C(=O)OC)(c1cc3c(cc1OC)N(C)[C@H]1[C@@](O)(C(=O)OC)[C@H](OC(C)=O)[C@]4(CC)C=CCN5CC[C@]31[C@@H]54)C2,Potency,[1],inactive
same,Potency,[2],inactive
Nc1ccc(F)c([N+](=O)[O-])c1,Potency,[1],inactive
same,Potency,[3],inactive
same,Potency,[2],inactive
Nc1ccc(S(=O)(=O)Nc2ccccc2)cc1,Potency,[1],inactive
same,Potency,[2],inactive
COc1c(C)c2c(c(O)c1C/C=C(\C)CCC(=O)OCCN1CCOCC1)C(=O)OC2,Potency,[1],inactive
same,Potency,[2],inactive
NC(N)=N/N=C/c1c(Cl)cccc1Cl,Potency,[1],inactive
same,Potency,[2],inactive
O=C1CC[C@H](C(=O)N2CCCCC2)N1,Potency,[1],inactive
same,Potency,[3],inactive
same,Potency,[2],inactive
COc1ccnc2c1CCCCC2S(=O)c1nc2ccccc2[nH]1 (stereo unspecified),Potency,[1],inactive
same,Potency,[2],inactive
CCN(CC)CCNC(=O)c1cc(Cl)c(N)cc1OC,Potency,[1],inactive
same,Potency,[2],inactive
NCc1cccc(C2CCN(C(=O)c3ccc(C#Cc4ccccc4F)o3)CC2)c1,Potency,[1],79.6 µM (active)
same,Potency,[2],inactive
Oc1ccc(C(O)CNCCCCCCNCC(O)c2ccc(O)c(O)c2)cc1O (stereo unspecified),Potency,[1],inactive
same,Potency,[2],inactive
CCCC[P+](C)(CCCC)CCCC,Potency,[1],inactive
same,Potency,[2],inactive
Cc1cc(-c2ccc(N=Nc3cc(S(=O)(=O)O)c4ccccc4c3N)c(C)c2)ccc1N=Nc1cc(S(=O)(=O)O)c2ccccc2c1N,Potency,[1],inactive
same,Potency,[2],inactive
C/C=C1/C(=O)C[C@H]2[C@@H]3CCC4=CC(=O)CC[C@]4(C)[C@H]3CC[C@]12C,Potency,[1],inactive
same,Potency,[2],inactive
O=C(O)c1cccc(N(Cc2cccnc2)c2ccc(OC(F)F)c(OC(F)F)c2)c1,Potency,[1],inactive
same,Potency,[2],inactive
CC1CNCC(C)O1 (stereo unspecified),Potency,[1],inactive
same,Potency,[2],inactive
CCCn1cc[n+](C)c1C,Potency,[3],inactive
same,Potency,[2],inactive
Cc1c(C)n(CCN(C)C)c2ccc(C(=O)OCCN(C)C)cc12,Potency,[1],inactive
same,Potency,[2],inactive
NC(=O)C(c1ccccc1)(c1ccccc1)[C@@H]1CCN(CCc2ccc3c(c2)CCO3)C1,Potency,[1],inactive
same,Potency,[2],inactive
Cc1cc(=O)oc2cc(N(C)C)ccc12,Potency,[1],inactive
same,Potency,[2],inactive
Cc1cc(O)ccc1O,Potency,[3],71.8 µM (active)
same,Potency,[2],inactive
CCN(CC)CCNC(=O)c1ccc(NC(C)=O)cc1,Potency,[1],inactive
same,Potency,[2],inactive
CN1CCC(=C2c3ccccc3CCc3sccc32)CC1,Potency,[1],inactive
same,Potency,[2],inactive
C[n+]1ccn(Cc2ccccc2)c1,Potency,[1],inactive
same,Potency,[2],inactive
Oc1ccc(Cl)cc1C1CCCC1,Potency,[1],inactive
same,Potency,[2],inactive
CCCCN(CCCC)CCCOC(=O)c1ccc(N)cc1,Potency,[1],inactive
same,Potency,[2],inactive
N#C/C(=C1\SCC(c2ccccc2Cl)S1)n1ccnc1 (stereo unspecified),Potency,[1],inactive
same,Potency,[2],inactive
Cc1nc2n(c(=O)c1CCN1CCC(c3noc4cc(F)ccc34)CC1)CCCC2,Potency,[1],inactive
same,Potency,[2],inactive
C[C@@H]1CCC[C@H](C)N1CCCC(O)(c1ccccc1)c1ccccn1 (stereo partly specified),Potency,[1],inactive
same,Potency,[2],inactive
O=[N+]([O-])c1cccc(S(=O)(=O)NCCNS(=O)(=O)c2cccc([N+](=O)[O-])c2)c1,Potency,[1],inactive
same,Potency,[2],inactive
CCCCCC(=O)CC,Potency,[1],inactive
same,Potency,[2],inactive
CCO[C@H](Cc1ccc(OCCc2ccc(OS(C)(=O)=O)cc2)cc1)C(=O)O,Potency,[1],inactive
same,Potency,[2],inactive
c1ccc2c(CC3=NCCN3)cccc2c1,Potency,[1],inactive
same,Potency,[2],inactive
O=C1NC2CCCCN2C12CCN(CCCN1c3ccccc3CCc3ccc(Cl)cc31)CC2 (stereo unspecified),Potency,[1],inactive
same,Potency,[2],inactive
CCN(CC)CCNc1ccc(CNC=O)c2sc3ccc(OC)cc3c(=O)c12,Potency,[3],39.9 µM (active)
same,Potency,[2],inactive
Cc1c(NC(C)C)c(=O)n(-c2ccccc2)n1C,Potency,[1],inactive
same,Potency,[2],inactive
Cc1nc(Nc2ncc(C(=O)Nc3c(C)cccc3Cl)s2)cc(N2CCN(CCO)CC2)n1,Potency,[1],inactive
same,Potency,[2],inactive
N#C/C(=C1/SC[C@@H](c2ccc(Cl)cc2Cl)S1)n1ccnc1,Potency,[1],inactive
same,Potency,[2],inactive
c1ccc2c(c1)CCCC2C1=NCCN1 (stereo unspecified),Potency,[1],inactive
same,Potency,[2],inactive
